Test results taken from PubChem BioAssay AID977607 (Broad Institute, 2014).
The campaign covered roughly 1,500 compounds. About 460 (31%) were called active. Another 1% or so got no clear call; they are omitted.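 The calls were made as follows: active = curve reaches 40% activation over neutral controls at an AC40 no higher than the top valid tested concentration; inconclusive = no clear call, values can overlap the other calls; inactive = signal moving opposite to the expected increase, and the rest.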 Only a sample is shown. Results with a measured potency or affinity are listed apart.

Assay: GLuc-reported insulin release enhancers, glucose-stimulated beta cells – cell-based, INS-1E, Gaussia luciferase, luminescence, cherry-pick, set 2, dose response (AID 977607);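 also: 0% = median of the plate neutral control wells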
Settings: INS-1E GLuc insulin secretion reporter, 2-3 h, hits give high values; at 35 µM, 100% = signal doubled over neutral wells unless noted

Max activation, inactive:
COc1ccc(-c2nc3cccc(C)n3c2NCc2ccco2)cc1OC -14.6% [at 1.2 µM, 100% = signal doubled over neutral wells], CN(C)c1ccc(CC(=O)N2CCCCC2c2cc(C(=O)Nc3ccccc3Cl)no2)cc1 (centres undefined) -48.9%, CCCc1c(C)c2ccc(OCC(C)=O)cc2oc1=O -16.6% [at 0.005 µM, 100% = signal doubled over neutral wells], CCOC(=O)N1CCN(S(=O)(=O)c2ccc3c4c(cccc24)C(=O)N3)CC1 37.4% [at 0.42 µM, 100% = signal doubled over neutral wells], C[C@H]1CN([C@@H](C)CO)C(=O)c2cc(C#CCc3ccccc3)cnc2O[C@@H]1CN(C)C(=O)C1CC1 -42.9%, C[C@@H]1CN([C@H](C)CO)C(=O)Cc2cc(NC(=O)CCCN(C)C)ccc2O[C@H]1CN(C)Cc1ccc(-c2ccccc2)cc1 19.8%, C[C@H](CO)N1C[C@H](C)[C@@H](CN(C)C(=O)Cc2ccccn2)Oc2cc(C#C[C@@H](C)O)ccc2S1(=O)=O -20.3% [at 0.135 µM, 100% = signal doubled over neutral wells], C[C@@H]1CN([C@@H](C)CO)C(=O)CCCn2nncc2CO[C@H]1CN(C)Cc1ccccc1 -19.1% [at 0.015 µM, 100% = signal doubled over neutral wells], O=C(Cn1cnc2c(OCc3ccccc3)ncnc21)NCc1ccccn1 17.4% [at 0.135 µM, 100% = signal doubled over neutral wells], Cc1c(C)n(CCCN(C)C)c2ncnc(Nc3ccccc3)c12 -20.1% [at 11 µM, 100% = signal doubled over neutral wells], Cc1ccc(F)cc1NC(=O)c1sc2ncn(CC(=O)N3CCN(c4ccccn4)CC3)c(=O)c2c1C -38%, S=c1[nH]nc(-c2ccccc2)n1/N=C/c1c[nH]c2ccccc12 30.5% [at 0.005 µM, 100% = signal doubled over neutral wells], Cc1ccc(/C=N/n2c(-c3cccnc3)n[nH]c2=S)s1 -11.8% [at 1.2 µM, 100% = signal doubled over neutral wells], COc1ccc(/C=N/n2c(-c3n[nH]c4c3CCC4)n[nH]c2=S)cc1OC -27.2% [at 0.0016 µM, 100% = signal doubled over neutral wells], C=CCN=c1sc(C(=O)OC)cc(=O)n1CC=C 27.6% [at 11 µM, 100% = signal doubled over neutral wells], Cc1ccc(F)cc1-c1nc(NC(C)C)nc2cc(-c3ccccc3)sc12 -27.5% [at 11 µM, 100% = signal doubled over neutral wells], COc1ccc(CCNC(=O)CN2c3cccc4cccc(c34)S2(=O)=O)cc1OC 39.7%, O=C(Nc1cccnc1)/C(N=Nc1cccnc1)=C(\O)c1ccccc1 -11.7% [at 0.42 µM, 100% = signal doubled over neutral wells], O=C(NCc1ccccc1)C(c1ccncc1)n1c(=O)c(-c2ccccc2)nc2ccccc21 (centres undefined) -12.6% [at 1.2 µM, 100% = signal doubled over neutral wells], O=C(OC1CCOC1=O)c1cc(-c2ccc(Cl)cc2)nc2ccccc12 (centres undefined) 34.2% [at 3.8 µM, 100% = signal doubled over neutral wells], COc1cc(C)c(C)cc1S(=O)(=O)N1CCCCC1c1cccnc1 (centres undefined) 13% [at 1.2 µM, 100% = signal doubled over neutral wells], CCc1nc2ccc(C(=O)NCCCN(C)C)cn2c1N(C)Cc1ccc(OC)cc1 -28.3% [at 0.046 µM, 100% = signal doubled over neutral wells], COC(=O)C1=C(C)NC(=S)NC1c1cccc(OC)c1 (centres undefined) -19.4% [at 0.046 µM, 100% = signal doubled over neutral wells], CC1CN(S(=O)(=O)c2cc(C(=O)NC(C)c3cccnc3)ccc2Cl)CC(C)O1 (centres undefined) -33%, O=C1c2[nH]nc(-c3ccccc3)c2C(c2ccccc2)N1c1ccccc1 (centres undefined) -31.9%, COc1ccccc1CNC(=O)CCNS(=O)(=O)c1ccc2[nH]c(=O)oc2c1 -23% [at 0.015 µM, 100% = signal doubled over neutral wells], COC(=O)c1cc(S(=O)(=O)NCC2CCN(Cc3cc(C)ccc3C)CC2)c[nH]1 -22.8% [at 11 µM, 100% = signal doubled over neutral wells], O=C(c1ccco1)N1CCN(C2CN(Cc3ccccc3)S(=O)(=O)C2)CC1 (centres undefined) 13.2% [at 0.135 µM, 100% = signal doubled over neutral wells], Cc1[nH]n(-c2ccc(Br)cc2)c(=O)c1/C=N/NC(=O)c1ccccc1 -37.8%, Cn1cc(Br)c(C(=O)NNC(=O)c2ccccc2)n1 -8.88% [at 0.015 µM, 100% = signal doubled over neutral wells], O=C(Nc1cccnc1Cl)C1=NN(c2ccccc2)C(=O)CC1 -19.3% [at 0.42 µM, 100% = signal doubled over neutral wells], Cn1c(=O)[nH]c(=O)c2c1nc(N1CCCCC1)n2C/C=N/Nc1ccc(C(=O)O)cc1 40.2% [at 0.0016 µM, 100% = signal doubled over neutral wells], C/C=C/Cn1c(N2CCCCCC2)nc2c1c(=O)[nH]c(=O)n2C 53.5%, C[C@@H]1CC2=C(C(=O)OC(C)(C)O2)[C@H](c2ccc(Cl)cc2)O1 -23% [at 0.42 µM, 100% = signal doubled over neutral wells], Cc1nc2ccccc2c2oc(C(=O)N3CCCC(C)C3)cc12 (centres undefined) -8.46% [at 11 µM, 100% = signal doubled over neutral wells], CCOC(=O)Cc1csc(NC(=O)c2ccc(OC)c(OC)c2)n1 24.7%, COc1ccc(CCNC(=O)Cc2ccc3c(c2)OCO3)cc1OC -22.4% [at 0.42 µM, 100% = signal doubled over neutral wells], Cc1c(C(=O)N(C)CCc2cnn(C)c2)oc2c(F)cccc12 -14.1% [at 3.8 µM, 100% = signal doubled over neutral wells], CC(=O)Nc1ccc(S(=O)(=O)Nc2ccc3c(c2)n(C)c(=O)n3C)c(C)c1 -23.1%, CCCCn1c(=O)n(C)c(=O)c2c3c(sc21)COC(C)(C)C3 -17% [at 0.015 µM, 100% = signal doubled over neutral wells], COc1ccc(C(=O)Nc2ccccc2C(=O)NCc2cccnc2)cc1OC 42.3% [at 0.42 µM, 100% = signal doubled over neutral wells], O=C(NCc1cccnc1)c1cccc(S(=O)(=O)NCc2ccccc2)c1 -24% [at 0.0016 µM, 100% = signal doubled over neutral wells], c1ccc(CCN2CCN=C2Nc2ccccc2)cc1 -31.5% [at 0.42 µM, 100% = signal doubled over neutral wells], CN(C)C=NC(=O)c1ccc(N2CCN(c3ncc(C(F)(F)F)cc3Cl)CC2)cc1 -20.4% [at 11 µM, 100% = signal doubled over neutral wells], CN(C)c1nc(=NCc2cccs2)ss1 -34.9% [at 11 µM, 100% = signal doubled over neutral wells], CCCc1cc(=O)oc2cc(OCC(=O)NC3CCN(Cc4ccccc4)CC3)ccc12 -23.5%, CNC(=O)C1CC(=O)N(c2ccc(OCC(=O)Nc3ccccc3)cc2)C1 (centres undefined) -14.9% [at 0.135 µM, 100% = signal doubled over neutral wells], COc1cc2[nH]c3c(Cl)ncnc3c2cc1OC -29.3% [at 3.8 µM, 100% = signal doubled over neutral wells], O=C(CCc1nc2ccccc2c(=O)[nH]1)NNC(=O)c1cccc(Cl)c1 -14.7% [at 0.015 µM, 100% = signal doubled over neutral wells], CCCn1c(=O)c(C(=O)NCc2ccccc2)c(O)c2ccccc21 -28%, COc1ccnc(N2CCN(c3cccc(C(F)(F)F)c3)CC2)c1C#N 81.3%, CN(C)CCCN(C(=O)c1ccco1)c1nc2c(F)cccc2s1 -22.6% [at 0.015 µM, 100% = signal doubled over neutral wells], CCOc1ccc2ccc(OCC)c(/C=N/n3cnnc3)c2c1 -33.7%, Cc1cc2cc(C#N)c(N3CCOCC3)nc2cc1Cl -10.5% [at 0.015 µM, 100% = signal doubled over neutral wells]
